This excerpt belongs to a sample that is enriched for hits.
PINK1 expr mod: changes PINK1 expression; 410,000 compounds, 0.2% hits; PINK1 immunofluorescence, high-content cytometry, 24 h; AID 624263; Potency, µM (doses to about 76.6 µM), actives largely listed as activators; active means well fitted activation curve with a large enough effect; inconclusive means small, poorly fitted or top-dose-only effect; cell line not stated here; further: nearly all actives have a fitted effect of over 65% in size
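Stable cell line, 250 cells/well, 12 h attachment; compounds pinned at 5 concentrations, 24 h; CCCP control. Fixed with nuclear dye, primary antibodies 12 h at 10 degrees C, secondary plus cell stain; laser-scanning cytometer read.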
HttQ103 aggreg: inhibitors of mutant huntingtin aggregate formation in PC12 cells; PC12 HttQ103-GFP aggregates, Acumen cytometry, 40 h; Potency, µM (highest dose often 46.1 µM), actives largely listed as inhibitors; 220,000 compounds, 1.1% hits; further: nearly all actives have a fitted effect of over 60% in size
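Multiplexed with ATP-based cell death, this channel scores GFP aggregates in PC12 cells expressing inducible HTTex1-Q103-GFP. Induction used 100 nM tebufenozide; compounds were tested in concentration series.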
HTT cytoprotect: cytoprotection in Huntington HTT-Q103 PC12 cell model | PC12 HTT-Q103 induced, cytoprotection, ATP luminescence, 40 h | Potency, µM (top dose mostly 56.4 µM), most hits filed as activators | 230,000 compounds, 0.14% hits | AID 1471; further: nearly all actives have a fitted effect of over 45% in size
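ATP quantification (ATPlite) reports survival of PC12 cells in which tebufenozide, 100 nM final, switches on Htt exon 1 with 103 glutamines linked to GFP; compounds are titrated.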
Epigenetic derep: epigenetic control regulation, reporter derepression. murine LDR cells, GFP reporter derepression, 30 h. Potency, µM (titrated, usually from 53.9 µM), usual class: activators. 280,000 compounds, 0.2% hits; further: nearly all actives have a fitted effect of over 60% in size
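Murine LDR cells bearing a silenced CMV-driven GFP reporter were exposed to compound for 30 h at 37 C. After PBS washes, GFP-positive cells (20-120 um objects) counted by laser-scanning microplate cytometry.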
Hits are given with their value; i = inactive; ? = inconclusive; nt = no result given; [ ] = dose if it differs, or a comment. Unless noted, the call rests on the fitted dose curve; in most records, active means well fitted curve in the direction sought with a large enough effect; inconclusive means small, poorly fitted or top-dose-only effect, or another doubt; inactive means no such curve, though single readings can be large; an effect the other way counts as inactive or inconclusive.

SMILES | PINK1 expr mod | HttQ103 aggreg | HTT cytoprotect | Epigenetic derep
O=S(=O)(c1cccc(C(F)(F)F)c1)N1CCC(c2cc(-c3cccc4ccccc34)n[nH]2)CC1 | i | 1µM | i | i
CCCNC(=O)C1(C)CCCN(C(=O)c2ccc3c(c2)CCO3)C1 (centres undefined) | i | nt | nt | nt
CNS(=O)(=O)c1cc(NC(=O)CCCNC(=O)c2ccc(Cl)cc2)ccc1C | i | nt | nt | nt
CCC(=O)N(CC)C1=C(O)c2ccccc2C(=O)C1=O | i | i | i | ?
CCOC(=O)c1sc2cc([N+](=O)[O-])cc(SCC(C)C)c2c1N | ? | i | i | 3.16µM
O=C(c1ccc(S(=O)(=O)Cc2cc(F)ccc2F)c([N+](=O)[O-])c1)N1CCCCC1 | i | 13µM | i[10 µM] | i
N#CC(C#N)=C1C=CC=CN1/C(=C\c1ccco1)C(=O)c1ccccc1 | i | 3.2µM | ? | i
CCOc1ccc(C(C)NC(=S)NC2CCCCC2)cc1OCC (centres undefined) | i | ? | i | i
CCOc1ncccc1C(=O)Nc1ccc(-c2ccc3nnc(C)n3n2)cc1 | i | i | i | i
O=C(c1ccc(Cl)c(S(=O)(=O)N2CCCCCC2)c1)N1CCN(c2ccccc2O)CC1 | i | ? | i | i
Cc1c(NC(=O)c2cccc(NS(C)(=O)=O)c2)c(=O)n(-c2ccccc2)n1C | i | 1µM | i[10 µM] | i
Cc1nnc(SCC(=O)N(C)CC(=O)Nc2ccc(F)cc2)n1Cc1ccccc1 | i | i | i[10 µM] | i
Cc1cccc(C(=O)CC(=O)c2cc(Cl)ccc2O)c1 | i | 13µM | i | i
COc1ccc(/C=N/NC(=O)c2ccccc2O)cc1Cn1cc(Cl)cn1 | i | i | i | i
Cc1ccc(O)c(C(=O)CC(=O)c2cccc(F)c2)c1 | i | 18µM | i[10 µM] | i
Cc1ccc(S(=O)(=O)c2nc(-c3ccco3)oc2NCC2CCCO2)cc1 (centres undefined) | i | i | nt | i
CSCCC(NS(=O)(=O)c1ccc(Cl)cc1)C(=O)OCc1c(Cl)cccc1Cl (centres undefined) | 40µM | i | i[10 µM] | i
CCCn1nc([N+](=O)[O-])c(C(C#N)c2nc3ccccc3s2)c(Cl)c1=O (centres undefined) | ? | nt | 13µM | i
Cc1cc(NC(=O)CN(C)C)c([N+](=O)[O-])cc1C | i | i | i | i
CCSc1ccc2cc(OC)ccc2[n+]1CC | i | 8.91µM | i | i
Cc1ccc(-n2nc3c([n+]2[O-])CCc2c-3no[n+]2[O-])cc1 | i | 13µM | ? | i
O=C(COC(=O)c1c2c(nc3ccccc13)CCN(Cc1ccccc1)C2)Nc1c(F)cccc1F | i | i | i[10 µM] | i
Cc1cccc(/N=C/c2sc3ccccc3c2O)n1 | 44.7µM | i[9.22 µM] | i[10 µM] | i
Cc1ccc(S(=O)(=O)Nc2ncnc3sccc23)cc1C | i | nt | nt | nt
CN1CCc2c(sc(NC(=O)c3cc4cc([N+](=O)[O-])ccc4s3)c2C(N)=O)C1 | nt | 7.08µM | i | i
SMILES | PINK1 expr mod | HttQ103 aggreg | HTT cytoprotect | Epigenetic derep
Cc1sc2ncnc(N3CCN(CCOc4ccc(Cl)cc4)CC3)c2c1C | i | 2µM | i | i
CCOC(=O)CCCSc1nnc(CCCCCN2C(=O)c3cccc4cccc(c34)C2=O)o1 | i | ? | 2.51µM | i
Cc1c(C(=O)N2CCN(c3ccccn3)CC2)oc2c1C(=O)CC(C)(C)C2 | i | nt | nt | nt
O=[N+]([O-])c1ccc(/C=N/NC(=S)Nc2ccc(Cl)cc2Cl)s1 | i | i[9.22 µM] | i[10 µM] | 22.4µM
COCCN1C(=O)/C(=C/c2ccc(N3CCCC3)cc2)SC1=S | ? | i[9.22 µM] | i | 3.55µM
S=C(NCCc1ccccc1)Nc1cccc2cnccc12 | i | 3.5µM | i[10 µM] | i
CCS(=O)(=O)c1ccc(N=Nc2ccc(O)c3ncccc23)c(OC)c1 | 14µM | ? | i | 3.5µM
CCOc1ccc(S(=O)(=O)N(C(=O)c2ccco2)c2cc3sc(=O)oc3c3ccccc23)cc1 | i | i | 0.89µM | i
FC(F)Sc1ccc(NC(=S)NC(c2ccccc2)c2ccccc2)cc1 | ? | 12.6µM | i | ?
O=S(=O)(Nc1ccc(-c2csc(-c3ccccc3)n2)cc1)c1ccc(F)cc1 | i | i | i[10 µM] | i
Cc1cccn2c(=O)c(/C=C(\C#N)C(N)=O)c(Oc3ccccc3)nc12 | i | i[9.22 µM] | i[10 µM] | i
Cc1sc2ncnc(N3CCC(C(=O)NNC(=O)COc4ccc(Cl)cc4)CC3)c2c1C | i | nt | nt | nt
CCOCc1cc(CN2CCN(c3ccccc3OC)CC2)c(O)c2ncccc12 | i | nt | nt | ?
CCC(CC)=NNc1cccc([N+](=O)[O-])c1 | i | i | i[10 µM] | i
CCN1C(=O)C(CC(=O)Nc2ccc(OC)cc2)N(CCc2ccc(F)cc2)C1=S (centres undefined) | ? | ? | i | i
O=C(O)/C=C/C(=O)c1ccc2c(c1)NC(=O)CO2 | i | i | 0.2µM | i
C=CCN1C(=O)/C(=C2/Sc3ccc(OC)cc3N2C)SC1=Nc1cccc(O)c1 | ? | i[9.22 µM] | i[10 µM] | 10µM
O=C(Nc1ccncc1)Nc1ccccc1Cl | i | nt | nt | nt
CCCOc1ccc(C(=O)NC(=S)N2CCN(c3cc4c(cc3F)c(=O)c(C(=O)O)cn4CC)CC2)cc1 | 35.5µM | nt | nt | nt
CCCC[n+]1ccn(-c2nc3ccccc3nc2[N-]S(=O)(=O)c2cccs2)c1 | i | i[9.22 µM] | i[10 µM] | 10µM
NS(=O)(=O)c1ccc(NC(=O)c2ccc3c(c2)CCCC3)cc1 | 39.8µM | nt | nt | nt
Cc1ccc(-c2cc(C(=O)NCCCN3CCOCC3)no2)cc1 | i | 3.2µM | i | i
FC(F)(F)c1cnc(C(c2ccccn2)c2ncn[nH]2)c(Cl)c1 (centres undefined) | i | 12.6µM | i[10 µM] | i
Cc1cc(C)cc(N2C(=O)CSC23C(=O)N(CC(=O)NC2CCCCC2)c2ccccc23)c1 (centres undefined) | i | nt | nt | i
CCCc1nc(Cl)c(C#N)c2c1CCCC2 | i | i | i[10 µM] | i
SMILES | PINK1 expr mod | HttQ103 aggreg | HTT cytoprotect | Epigenetic derep
O=[N+]([O-])c1cccc(CN2CCC(Cc3ccccc3)CC2)c1 | i | nt | nt | nt
CCN(CC)Cc1c(O)ccc2c([N+](=O)[O-])c(C)n(-c3ccc(OC)cc3)c12 | i | 5µM | i[10 µM] | i
CCCCCCCC[n+]1c(C)n(-c2ccccc2)c2ccc(NC(C)=O)cc21 | i | 10µM | i | i
O=C(Nc1ccc(Oc2ccc(NC(=O)Nc3ccc([N+](=O)[O-])cc3)cc2)cc1)Nc1ccc([N+](=O)[O-])cc1 | 28.2µM | i[9.22 µM] | i[10 µM] | i
COc1cccc(C2C3CN(C)CC=C3C(C#N)=C(N)C2(C#N)C#N)c1OC (centres undefined) | 35µM | i | i[10 µM] | i
C=CCn1c(COc2ccccc2)nnc1SC(C)C(=O)N/N=C/c1cc(Cl)ccc1O (centres undefined) | i | 10µM | i | i
CC(=O)c1ccc(Nc2nc3ccccc3nc2NS(=O)(=O)c2cccs2)cc1 | 40µM | nt | nt | nt
COc1ccccc1Nc1cc(C(=O)NC2CCCC2)c2ccccc2n1 | i | nt | nt | i
CC(C)(C)c1nc(Sc2ccc([N+](=O)[O-])cn2)n[nH]1 | i | i[9.22 µM] | i[10 µM] | i
CCCNC(=O)c1cc(-c2ccco2)on1 | i | i | 1.6µM | i
CN(Cc1ccccc1)C(=O)c1cccc(NC(=O)Cc2ccc(NC(=O)C3CCN(S(=O)(=O)c4cccc([N+](=O)[O-])c4)CC3)cc2)c1 | i | nt | nt | nt
CCCCS(=O)(=O)c1sc2nc(C)cc(C)c2c1N | i | i | i[0.074 µM] | i

Bioassay records from PubChem.
